Bioassay records as filed in PubChem BioAssay.
PLK1 PBD block: inhibitors of human PLK1 polo-box domain binding | P53350 | Plk1 PBD binding of FITC phosphopeptide, fluorescence polarization | Potency, µM, inactives show max response, negative = inhibition, actives largely listed as inhibitors | 360,000 compounds, 2.8% hits; note: potency is the fitted concentration of half-maximal effect; series mostly up to about 57 µM; % is set by controls: 0 for no effect and ±100 for the full control effect; nearly all actives have a fitted effect of over 65% in size
Target sequence (P53350 whole entry, looked up, the tested form may be a part): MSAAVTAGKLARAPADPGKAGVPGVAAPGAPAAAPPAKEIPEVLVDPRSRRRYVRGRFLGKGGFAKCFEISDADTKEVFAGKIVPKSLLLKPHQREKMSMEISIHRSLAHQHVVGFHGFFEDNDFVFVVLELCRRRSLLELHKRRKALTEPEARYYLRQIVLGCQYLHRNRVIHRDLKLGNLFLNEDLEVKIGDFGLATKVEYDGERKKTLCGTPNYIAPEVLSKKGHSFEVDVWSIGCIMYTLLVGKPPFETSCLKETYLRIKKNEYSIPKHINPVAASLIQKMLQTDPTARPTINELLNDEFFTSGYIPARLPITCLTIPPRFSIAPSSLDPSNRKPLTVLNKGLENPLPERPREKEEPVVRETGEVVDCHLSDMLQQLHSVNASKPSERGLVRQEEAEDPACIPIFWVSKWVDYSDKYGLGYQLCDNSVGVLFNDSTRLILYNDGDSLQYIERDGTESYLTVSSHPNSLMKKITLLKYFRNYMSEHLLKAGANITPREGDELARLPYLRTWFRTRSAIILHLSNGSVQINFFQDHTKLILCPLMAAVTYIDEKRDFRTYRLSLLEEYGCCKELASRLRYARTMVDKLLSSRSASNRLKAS
BAZ2B inh: blocks human BAZ2B | 360,000 compounds, 4.4% hits | Potency, µM (highest dose often 114 µM), inactives show at the top dose activity change, negative = inhibition, actives largely listed as inhibitors | AlphaScreen BAZ2B-H3K14Ac peptide displacement | Q9UIF8; note: potency is the fitted concentration of half-maximal effect; % is set by controls: 0 for no effect and ±100 for the full control effect; nearly all actives have a fitted effect of over 60% in size
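In this displacement format the biotinylated H3(5-23) peptide acetylated at Lys14 serves as ligand at 50 nM, with BAZ2B at 50 nM in PBS pH 7.4 containing 0.01% Tween-20. Donor and acceptor beads are 10 ug/mL final.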
PI5P4Ka inh: inhibitors of human PI5P4K alpha | AID 652105 | PI5P4Kalpha enzyme, ADP-Glo luminescence, 60 min; active compounds read low | max response, % | P48426 | 330,000 compounds, 1.2% hits; active = max response of -50% or lower; inconclusive = between -30% and -50%; inactive = -30% or higher; note: value at the top dose of about 77 µM; % is set by controls: 0 for no effect and ±100 for the full control effect
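ADP-Glo luminescence end-point read after a 60 min room-temperature kinase reaction of PI5P4Kalpha plus substrate, initiated with ATP at 5 microM final. Buffer: 0.038 M HEPES pH 7.4, EGTA, 0.1% CHAPS, 5% DMSO.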
JMJD2A Tudor: blocks the human JMJD2A Tudor domain; O75164; AlphaScreen JMJD2A-Tudor / H3K4me3 peptide binding; Potency, µM (highest dose often 114 µM), without a hit: at the highest dose activity change, negative = inhibition, actives largely listed as inhibitors; 390,000 compounds, 4.4% hits; AID 504339; note: potency is the fitted concentration of half-maximal effect; % is set by controls: 0 for no effect and ±100 for the full control effect; nearly all actives have a fitted effect of over 50% in size
G9a block: inhibitors of human histone lysine methyltransferase G9a. Q96KQ7. G9a H3K9 monomethylation, AlphaScreen, 2 h. Potency, µM (highest dose often 102 µM), for the others: at the top dose activity, negative = inhibition, hits mostly inhibitors. 350,000 compounds, 8.8% hits; note: potency is the fitted concentration of half-maximal effect; % is set by controls: 0 for no effect and ±100 for the full control effect; nearly all actives have a fitted effect of over 75% in size
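Using a bead-based AlphaScreen, monomethylated H3K9 product from 2 h room-temperature reactions (G9a 20 nM, peptide 500 nM, SAM 20 uM) was detected with 0.5 ug/mL rabbit anti-H3K9me1 antibody.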
HP1b chromo inh: blocks HP1-beta chromodomain binding to methylated histone tails; AID 540317; Potency, µM (highest dose often 114 µM), inactives show at the top dose activity change, negative = inhibition, usual class: inhibitors; P83916; 390,000 compounds, 0.56% hits; AlphaScreen HP1-beta / biotin-H3K9me3 peptide binding; note: potency is the fitted concentration of half-maximal effect; nearly all actives have a fitted effect of over 70% in size
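Compound inhibition of the preformed complex between 50 nM HP1-beta and 50 nM biotinylated H3K9me3 peptide was read by AlphaScreen. Buffer was PBS pH 7.4 with 0.01% Tween-20. Incubations ran 30 min at room temperature, with 10 ug/mL donor/acceptor beads.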
Numbers without * were called inactive; [ ] = remark or other dose. Compounds with a hit are over-represented: about 12% of the library has one in this group of screens. Unless noted, calls come from the whole dose curve; as a rule, active = well fitted curve in the direction sought with a large enough effect; inconclusive = small, poorly fitted or top-dose-only effect, or another doubt; inactive = no such curve, though single readings can be large; an effect the other way counts as inactive or inconclusive.

For CC(=O)N1CCc2c(sc3c2c(=O)n(CCc2ccccc2)c(=O)n3CC(=O)Nc2ccc(C)c(F)c2)C1 the results were BAZ2B inh -18%, JMJD2A Tudor -25%, G9a block -8%[59 µM] and HP1b chromo inh 2%.
For COc1ccc(C2Nc3ccccc3C(=O)N2Cc2ccco2)cc1COc1c(C)cccc1C (centres undefined) the results were JMJD2A Tudor inconclusive and HP1b chromo inh 38%.
O=C(N/N=C/c1cc2c(cc1Br)OCO2)c1cc2ccccc2o1 was read as PLK1 PBD block 0%, BAZ2B inh -25%, PI5P4Ka inh -6, JMJD2A Tudor -25%, G9a block 40µM* and HP1b chromo inh 26%.
`COC(=O)c1ccc(N(C(=O)CNC(=O)c2ccco2)C(C(=O)NC2CCCC2)c2ccco2)cc1` (centres undefined) gave PLK1 PBD block 27µM*, BAZ2B inh 0%, PI5P4Ka inh -16, JMJD2A Tudor -11%[11.4 µM], G9a block -11%[59 µM] and HP1b chromo inh -18%.
For CCN(c1ccccc1)S(=O)(=O)c1ccc(OC)c(NC(=O)CCc2nc3ccccc3c(=O)[nH]2)c1 the results were PLK1 PBD block 0%, BAZ2B inh -1%, PI5P4Ka inh 3, JMJD2A Tudor -15%, G9a block 45µM* and HP1b chromo inh 11%.
Screening CCc1ccccc1NC(=O)NC(C)c1ccc2c(c1)OCO2 (centres undefined) returned PLK1 PBD block 1%, BAZ2B inh 3%, PI5P4Ka inh 0, JMJD2A Tudor -9%, G9a block 15% and HP1b chromo inh 42%.
COc1cccc(N2CCN(c3ccc4nnc(CCC(=O)Nc5cccc(C(C)=O)c5)n4n3)CC2)c1 was read as PLK1 PBD block 21µM*, BAZ2B inh -11%, PI5P4Ka inh -26, JMJD2A Tudor 16µM*, G9a block 11%[59 µM] and HP1b chromo inh 7%.
`COc1cnc(-c2ccccn2)nc1NC(C)C` gave PLK1 PBD block -8%, BAZ2B inh 3.2µM*, PI5P4Ka inh 3, JMJD2A Tudor 22µM*, G9a block 56µM* and HP1b chromo inh 16%.
Screening Cc1nc2ncnn2c(C)c1CCC(=O)NCc1ccccc1Cl returned BAZ2B inh 2%, JMJD2A Tudor -12%, G9a block 0%[59 µM] and HP1b chromo inh 11%.
COc1c(OC2OC(C(=O)O)C(O)C(O)C2O)cc(O)c2c(=O)cc(-c3ccccc3)oc12 (centres undefined) was read as PLK1 PBD block -14%, BAZ2B inh -3%, PI5P4Ka inh -4, JMJD2A Tudor inconclusive, G9a block -22% and HP1b chromo inh 17%.
Screening Nc1cc([N+](=O)[O-])cc2oc(-c3ccccc3)cc12 returned PLK1 PBD block -25%, BAZ2B inh 10µM*, PI5P4Ka inh 24, JMJD2A Tudor 13µM*, G9a block 25%[0.501 µM] and HP1b chromo inh inconclusive.
Nc1ccc(N2CCCCC2)cc1N1CCCCC1 was read as PLK1 PBD block -8%, BAZ2B inh 35µM*, PI5P4Ka inh 5, JMJD2A Tudor 28µM*, G9a block 2.5µM* and HP1b chromo inh inconclusive.
Clc1ccc(CSc2nnc(-c3ccccn3)n2Cc2ccco2)c(Cl)c1 was read as PLK1 PBD block -17%, BAZ2B inh -5%, JMJD2A Tudor inconclusive, G9a block 50µM* and HP1b chromo inh 20%.
`Cc1ccc(Oc2ccc(NS(=O)(=O)c3cccc(C(=O)O)c3)cc2)cc1` gave PLK1 PBD block -21%, PI5P4Ka inh -1, JMJD2A Tudor -12% and HP1b chromo inh -4%.
`N#CC12C(=O)NC(=O)C1(C#N)C21CCCC1` (centres undefined) gave PLK1 PBD block -1%, PI5P4Ka inh -6, JMJD2A Tudor -6% and HP1b chromo inh 21%.
Screening COc1ccc(Br)cc1CN1CCSCC1 returned PLK1 PBD block -7%, BAZ2B inh inconclusive, PI5P4Ka inh 6, JMJD2A Tudor 3.5µM*, G9a block 45µM* and HP1b chromo inh 56µM*.
`Cc1ccc(CSc2cc(C)[nH]c(=O)n2)cc1` gave PLK1 PBD block -16%, BAZ2B inh 50µM*, PI5P4Ka inh inconclusive, JMJD2A Tudor -28%, G9a block 3% and HP1b chromo inh 5%[57 µM].
CC(C)(C)C(=O)OCCNc1nc(-c2cccs2)nc2ccccc12 was read as JMJD2A Tudor -9% and HP1b chromo inh 53%.
Screening O=C(NCc1ccncc1)Nc1ccc2c(c1)OCO2 returned PLK1 PBD block -14%, BAZ2B inh 11%, PI5P4Ka inh 3, JMJD2A Tudor -29%, G9a block 45µM* and HP1b chromo inh 17%.
Screening COc1ccc(NC(=O)Cn2c(=O)n(CCc3ccccc3)c(=O)c3c4c(sc32)CCCC4)cc1 returned BAZ2B inh 7%, JMJD2A Tudor -10%, G9a block -6%[59 µM] and HP1b chromo inh 18%.
CN1C(=O)Cc2cc(S(=O)(=O)CCC(=O)N3CCN(c4cccc(Cl)c4)CC3)ccc21 was read as BAZ2B inh -2%, JMJD2A Tudor -23%, G9a block -3%[59 µM] and HP1b chromo inh -10%.
For COc1ccc(CNC(=O)c2nc(S(=O)(=O)Cc3ccccc3)ncc2Cl)cc1 the results were PLK1 PBD block 24µM*, BAZ2B inh -37%, PI5P4Ka inh 2, JMJD2A Tudor -1%, G9a block inconclusive and HP1b chromo inh 27%.
CC(C)OCCCNC(=O)c1sc(=S)n(C)c1N was read as PLK1 PBD block 30µM*, BAZ2B inh -1%, PI5P4Ka inh -6, JMJD2A Tudor -35%, G9a block 14µM* and HP1b chromo inh inconclusive.
`CC1CCCCN1C(=O)COC(=O)c1ccc(S(C)(=O)=O)c([N+](=O)[O-])c1` (centres undefined) gave JMJD2A Tudor inconclusive and HP1b chromo inh 50%.
`COc1ccc(NC(=O)c2cc(CN3C(=O)c4ccccc4C3=O)ccc2OC)cn1` gave PLK1 PBD block 27µM*, BAZ2B inh inconclusive, PI5P4Ka inh -10, JMJD2A Tudor -7%[11.4 µM], G9a block inconclusive and HP1b chromo inh -1%.
For Cc1ccc(S(=O)(=O)c2nc(-c3ccccc3)oc2NCCN2CCOCC2)cc1 the results were PLK1 PBD block inconclusive, BAZ2B inh -29%, PI5P4Ka inh -6, JMJD2A Tudor -7%[11.4 µM], G9a block inconclusive and HP1b chromo inh -7%.
Screening COc1ccc(C(=O)N2CCC3(CC2)CN(c2ccccc2)C3)cc1 returned G9a block 26%[12.7 µM].
